# According to PubChem BioAssay (NCATS):
# “And” between values parts separate entries of the source, which are not always exact repeats. Equal entries are not always repeated. Results filed as inconclusive are left out. Where a call stands in place of a potency, no number is given. The source made the active and inactive calls. Unless noted, the call rests on the fitted dose curve. Numbered stars: 1 amine (or outer) side, 2 acyl side, 3 side chain; on linkers, the order of the positions; unused ones are H or OH. Bridge positions count the residues as written; N and C are the ends. Square brackets hold non-standard residues; d marks the D form. Peptide text beside a SMILES is read from it. * marks the point of attachment. ξ: configuration not given here. pTerphenylCO(4''-OnC5H11) = CCCCCOc1ccc(-c2ccc(-c3ccc(C(=O)*)cc3)cc2)cc1; ξOrn(4,5-diOH) = O=C(C(CC(O)C(O)N[*:3])N[*:1])[*:2]; ξhTyr(βξ-OH,γξ-OH) = NC(C(=O)O)C(O)C(O)c1ccc(O)cc1; ξPro(3ξ-OH,4ξ-Me) = CC1CNC(C(=O)O)C1O; Hyp = O=C(O)[CH]1C[CH](O)CN1
# Assays:
# [1] = Primary qHTS for inhibitors of SARS-S pseudo-typed particle cell entry (AID 1479145); settings: outcome: dose series up to 57.1 µM unless noted; further: nearly all actives have a fitted effect of over 45% in size; further: potency means the concentration at half of the fitted maximal effect
# [2] = Primary qHTS for inhibitors of MERS-S pseudo-typed particle cell entry (AID 1479149); settings: outcome: dose series up to 57.1 µM unless noted; further: nearly all actives have a fitted effect of over 60% in size; further: potency means the concentration at half of the fitted maximal effect
# [3] = Cytotoxicity counterscreen for inhibitors of SARS-CoV-2 cell entry (AID 1645845); settings: outcome: dose series up to 57.1 µM unless noted; further: nearly all actives have a fitted effect of over 50% in size; further: potency means the concentration at half of the fitted maximal effect
# In short: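 After a 15 min room-temperature ATPLite 1step step, luminescence reflected ATP remaining in HEK293-ACE2 cells exposed to compound for 1 h plus 48 h at 37 C, with percent activity set by cell and no-cell controls.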
# [4] = Primary qHTS for Huh7 cytotoxicity: counterscreen for inhibitors of MERS-S pseudotyped particle cell entry (AID 1479147); settings: outcome: dose series up to 57.1 µM unless noted
# [5] = Primary qHTS for Vero E6 cytotoxicity: counterscreen for inhibitors of SARS-S pseudo-typed particle cell entry (AID 1479150); settings: outcome: dose series up to 57.1 µM unless noted
# [6] = qHTS Assay for Identification of Small Molecule Agonists for Hypoxia Response Element Signaling Pathway (AID 914; active means well fitted activation curve with a large enough effect in the signal ratio, with a control signal flat, not every such curve was filed as active; the % refers to the signal ratio; further: potency means the concentration at half of the fitted maximal effect); settings: ME-180 (cervical carcinoma) HRE-bla reporter, beta-lactamase ratio, CoCl2, 17 h; activation: stronger effect = higher value
# In short: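 In Opti-MEM containing 0.5% dialyzed FBS and 10 mM HEPES, ME-180 HRE-bla cells received a compound titration and EC50 CoCl2. They were incubated 17 hours, then CCF4-loaded 2.5 hours at room temperature before ratio reading.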
# [7] = qHTS Assay for Identifying Gametocytocidal Compounds (AID 743244; active means well fitted curve in the direction sought with a large enough effect; an effect the other way counts as inactive or inconclusive; further: potency means the concentration at half of the fitted maximal effect); settings: P. falciparum 3D7 stage III-V gametocytes, alamarBlue, 72 h
# In short: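 Late gametocytes (III–V), P. falciparum 3D7; 72 h drug, then 24 h alamarBlue; resazurin reduction read by fluorescence.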
# [8] = Confirmatory qHTS for VERO E6 Cytotoxicity Assay: Counterscreen for SARS-CoV-2 CPE Assay (AID 1508605); further: nearly all actives have a fitted effect of over 60% in size
# [9] = Confirmatory qHTS for activators (rescue) of SARS-CoV-2 Cytopathic Effect (CPE) (AID 1508606); further: potency means the concentration at half of the fitted maximal effect; nearly all actives have a fitted effect of over 70% in size
# [10] = Confirmatory qHTS to identify inhibitors of SARS-CoV-2 cell entry (AID 1645844); further: potency means the concentration at half of the fitted maximal effect; nearly all actives have a fitted effect of over 45% in size
# In short: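 Using stable human ACE2 Expi293F cells, compounds preincubated 1 hr before spike pseudoparticle infection; luciferase signal after 48 hr at 37C, 5% CO2, normalised to spike PP and no-fusion-protein PP wells.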
# [11] = Primary qHTS to identify inhibitors of SARS-CoV-2 cell entry (AID 1645846); settings: SARS-CoV-2 pseudovirus cell entry assay, luminescence; activity change, negative = inhibition: at 57.1 µM (top of the series) unless noted; further: potency means the concentration at half of the fitted maximal effect; nearly all actives have a fitted effect of over 45% in size
# In short: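 HEK293 cells stably expressing human ACE2, pre-treated 1 h with compound, then infected with MLV particles pseudotyped with Wuhan-Hu-1 spike (C-terminal 19-aa truncation). Luciferase luminescence after 48 h at 37 °C, normalised to spike PP and bald PP.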
# [12] = VSVG counterscreen qHTS to identify inhibitors of SARS-CoV-2 cell entry (AID 1645847); further: potency means the concentration at half of the fitted maximal effect; nearly all actives have a fitted effect of over 65% in size
# In short: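 HEK293-ACE2 cells (Expi293F, human ACE2) pretreated 1 h with compound, then infected with MLV-based VSV-G pseudotyped particles for 48 h at 37 C; luciferase luminescence normalized to VSV-G PP and bald PP wells.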
# [13] = biological target: Cytochrome P450 3A4 (Homo sapiens) (UniProt P08684); assay: qHTS Assay for Inhibitors and Substrates of Cytochrome P450 3A4 (AID 884; active means well fitted curve in the direction sought with a large enough effect; an effect the other way counts as inactive or inconclusive; further: nearly all actives have a fitted effect of over 50% in size)
# Sequence of Cytochrome P450 3A4 (Homo sapiens) (P08684 whole entry, looked up): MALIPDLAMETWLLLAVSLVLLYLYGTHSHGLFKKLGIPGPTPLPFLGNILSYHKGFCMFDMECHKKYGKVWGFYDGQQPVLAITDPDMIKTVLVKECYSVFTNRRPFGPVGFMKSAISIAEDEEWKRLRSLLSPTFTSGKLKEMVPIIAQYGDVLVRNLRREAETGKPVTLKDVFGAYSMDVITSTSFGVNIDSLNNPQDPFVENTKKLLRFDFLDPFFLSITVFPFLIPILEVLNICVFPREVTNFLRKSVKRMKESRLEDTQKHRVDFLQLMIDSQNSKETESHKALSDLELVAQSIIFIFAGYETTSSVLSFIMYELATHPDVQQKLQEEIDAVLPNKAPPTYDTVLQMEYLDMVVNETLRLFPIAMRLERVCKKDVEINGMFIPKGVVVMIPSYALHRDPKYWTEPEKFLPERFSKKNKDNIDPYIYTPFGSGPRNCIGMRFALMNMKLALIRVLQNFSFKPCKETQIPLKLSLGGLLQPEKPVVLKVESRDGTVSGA
# In short: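 Luminescent readout of luciferin produced by CYP3A4 (20 nM) dealkylation of Luciferin-PPXE, 25 uM (its KM). NADPH-driven reaction ran 60 min at RT after 10 min compound preincubation; data scaled to 57 uM ketoconazole as 100% inhibition.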
# [14] = Confirmation and Secondary Assay for Modulators of Hemoglobin Beta Chain Splicing at IVS2 654 locus (AID 910; active means well fitted curve in the direction sought with a large enough effect; an effect the other way counts as inactive or inconclusive;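 further: per-well total GFP intensity by laser scanning cytometry after 2-day treatment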)
# In short: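 HeLa cells stably carrying EGFP interrupted by mutant beta-globin IVS2-654 intron (CMV-driven) were treated with compound for 2 days at 37C; corrected splicing was scored as total peak GFP intensity per well (488 nm excitation, 500-520 nm emission).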
# [15] = Confirmation and Secondary Assay for Modulators of Hemoglobin Beta Chain Splicing at IVS2 705 locus (AID 930; active means well fitted curve in the direction sought with a large enough effect; an effect the other way counts as inactive or inconclusive;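 further: HeLa cells stably expressing the EGFP-705 splicing reporter; GFP fluorescence per well restored by corrected splicing of the IVS2-705 intron in EGFP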)
# In short: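 Per-well GFP, captured at 1 x 8 µm resolution with 488 nm excitation, served as the read-out for HeLa EGFP-705 cells incubated 2 days with test compound versus DMSO.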
# [16] = qHTS Assay for Lipid Storage Modulators (AID 1519); settings: Drosophila S3 cells, BODIPY lipid droplet/cell ratio, laser cytometry, cells loaded with oleic acid; for activity change, negative = inhibition: at 57.5 µM (top of the series)
# In short: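 Cells seeded at 5,000 per well were treated with compounds over a concentration series and loaded with oleic acid (400 uM, as added). Lipid droplet fluorescence (488 nm excitation, 500-530 nm channel) was read by laser-scanning cytometry and normalized to 20 uM Triacsin C.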
# [17] = biological target: Ubiquitin carboxyl-terminal hydrolase 1 (Homo sapiens) (UniProt O94782); assay: Inhibitors of USP1/UAF1: Pilot qHTS (AID 504865; active means well fitted curve in the direction sought with a large enough effect; an effect the other way counts as inactive or inconclusive;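 further: rhodamine fluorescence freed from ubiquitin-rhodamine substrate followed over time; top concentration of the series differs between compounds; nearly all actives have a fitted effect of over 35% in size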)
# Sequence of Ubiquitin carboxyl-terminal hydrolase 1 (Homo sapiens) (O94782 whole entry, looked up): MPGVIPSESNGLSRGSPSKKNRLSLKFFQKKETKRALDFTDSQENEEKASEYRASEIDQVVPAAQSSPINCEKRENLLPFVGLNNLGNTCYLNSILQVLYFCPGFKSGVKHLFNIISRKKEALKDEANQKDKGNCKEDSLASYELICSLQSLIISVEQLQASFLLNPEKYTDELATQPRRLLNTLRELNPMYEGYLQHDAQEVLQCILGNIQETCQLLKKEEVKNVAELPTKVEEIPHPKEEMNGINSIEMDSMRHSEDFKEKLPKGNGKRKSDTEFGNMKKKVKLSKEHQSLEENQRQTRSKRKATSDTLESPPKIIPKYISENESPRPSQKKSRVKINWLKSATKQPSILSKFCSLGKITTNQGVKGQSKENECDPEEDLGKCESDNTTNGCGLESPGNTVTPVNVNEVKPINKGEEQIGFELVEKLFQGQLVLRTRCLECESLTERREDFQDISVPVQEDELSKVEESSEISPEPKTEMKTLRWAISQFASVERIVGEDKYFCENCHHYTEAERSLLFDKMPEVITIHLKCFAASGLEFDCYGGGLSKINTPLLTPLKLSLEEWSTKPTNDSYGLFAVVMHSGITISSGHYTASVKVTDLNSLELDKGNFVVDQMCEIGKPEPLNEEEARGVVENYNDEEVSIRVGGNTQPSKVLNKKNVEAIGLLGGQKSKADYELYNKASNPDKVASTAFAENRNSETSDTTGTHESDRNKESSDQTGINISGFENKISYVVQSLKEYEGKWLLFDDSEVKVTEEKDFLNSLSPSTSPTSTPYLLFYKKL
# In short: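 USP1/UAF1 complex at 1 nM preincubated 15 min at room temperature with compound, then Ub-Rho substrate added at 150 nM final. Fluorescence (480/540 nm) read kinetically in 50 mM HEPES pH 7.8, 0.5 mM EDTA, 1 mM TCEP, 0.1 mg/ml BSA, 0.01% Tween-20.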
# [18] = biological target: Phospholipid hydroperoxide glutathione peroxidase GPX4 (Homo sapiens) (UniProt P36969); assay: Primary qHTS Assay for Inhibitors of Recombinant Selenoprotein Glutathione Peroxidase 4 (GPX4) (AID 1845192; active means well fitted curve in the direction sought with a large enough effect; an effect the other way counts as inactive or inconclusive; further: nearly all actives have a fitted effect of over 65% in size)
# Sequence of Phospholipid hydroperoxide glutathione peroxidase GPX4 (Homo sapiens) (P36969 whole entry, looked up): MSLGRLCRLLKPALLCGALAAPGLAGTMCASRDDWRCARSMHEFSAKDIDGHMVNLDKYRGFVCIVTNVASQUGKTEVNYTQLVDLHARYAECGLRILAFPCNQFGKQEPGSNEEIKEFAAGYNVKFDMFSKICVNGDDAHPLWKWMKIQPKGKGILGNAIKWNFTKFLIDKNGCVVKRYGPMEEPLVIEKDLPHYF
# In short: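 qHTS, GR-coupled: GPX4 200 nM + cpd 30 min RT → GSH 1 mM, NADPH 0.5 mM, GR 100 nM → CHP 0.5 mM start; fluor 340/450 at t0 and t15 min; no-enzyme wells as control.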
# [19] = MultiTox-Fluor Cytotoxicity Assay - LYMP1-002 - Dead Cells (AID 960; active means well fitted curve in the direction sought with a large enough effect; an effect the other way counts as inactive or inconclusive; further: potency means the concentration at half of the fitted maximal effect; nearly all actives have a fitted effect of over 60% in size)
# In short: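 Dead-cell fluorescence (Ex/Em 485/520) after 16 h compound exposure at 37 C of LYMP1-002 lymphoblastoid cells in complete medium; AC50 by Hill equation, with data scaled between DMSO and 15 uM tetraoctylammonium bromide.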
# [20] = biological target: Peroxisome proliferator-activated receptor delta (Homo sapiens) (UniProt Q03181); assay: qHTS assay for small molecule agonists of peroxisome proliferator-activated receptor delta signaling (AID 588534)
# Sequence of Peroxisome proliferator-activated receptor delta (Homo sapiens) (Q03181 whole entry, looked up): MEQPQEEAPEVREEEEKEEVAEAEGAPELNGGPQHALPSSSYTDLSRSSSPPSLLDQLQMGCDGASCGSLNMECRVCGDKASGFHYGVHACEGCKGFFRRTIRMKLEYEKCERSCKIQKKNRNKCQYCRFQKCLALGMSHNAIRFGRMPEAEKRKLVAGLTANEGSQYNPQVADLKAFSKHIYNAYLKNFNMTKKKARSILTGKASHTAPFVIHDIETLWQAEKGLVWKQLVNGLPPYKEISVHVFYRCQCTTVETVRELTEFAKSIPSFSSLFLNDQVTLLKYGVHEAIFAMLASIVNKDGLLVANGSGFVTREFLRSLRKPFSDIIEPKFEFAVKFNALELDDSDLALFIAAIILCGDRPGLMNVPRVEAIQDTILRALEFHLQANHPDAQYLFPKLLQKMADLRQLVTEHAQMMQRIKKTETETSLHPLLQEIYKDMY
# In short: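 Agonist-mode beta-lactamase reporter readout (CCF4 dye, 2 h at RT) after 18 h at 37 °C exposure to a titration; Hill-equation fitting gave EC50 and maximal response.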
# [21] = biological target: Peroxisome proliferator-activated receptor gamma (Homo sapiens) (UniProt P37231); assay: qHTS assay for small molecule agonists of peroxisome proliferator-activated receptor gamma signaling (AID 588536; active means well fitted curve in the direction sought with a large enough effect in the signal ratio, with a control signal flat, not every such curve was filed as active; the % refers to the signal ratio)
# Sequence of Peroxisome proliferator-activated receptor gamma (Homo sapiens) (P37231 whole entry, looked up): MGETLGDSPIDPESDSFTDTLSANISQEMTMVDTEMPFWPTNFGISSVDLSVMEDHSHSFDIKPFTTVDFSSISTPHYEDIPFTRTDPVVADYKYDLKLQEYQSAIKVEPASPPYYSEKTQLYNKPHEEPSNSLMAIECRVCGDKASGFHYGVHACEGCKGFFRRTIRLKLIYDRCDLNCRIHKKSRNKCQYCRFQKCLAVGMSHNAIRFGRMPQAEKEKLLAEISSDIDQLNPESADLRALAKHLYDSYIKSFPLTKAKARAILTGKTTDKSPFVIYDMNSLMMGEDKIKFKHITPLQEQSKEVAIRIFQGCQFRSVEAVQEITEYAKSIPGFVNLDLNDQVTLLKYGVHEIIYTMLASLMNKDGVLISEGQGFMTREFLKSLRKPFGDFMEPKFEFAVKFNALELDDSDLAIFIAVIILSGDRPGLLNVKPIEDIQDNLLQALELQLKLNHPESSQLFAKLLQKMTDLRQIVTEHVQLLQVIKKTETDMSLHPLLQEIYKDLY
# In short: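 Cells were plated and held 6–6.5 h at 37 C, then compounds were added as a titration series. After a further 16 h, CCF4 dye was loaded for 2 h at room temperature and emission at 460/530 nm recorded.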
# [22] = S16 Schwann cell PMP22 intronic element firefly luciferase assay (AID 624032; active means well fitted curve in the direction sought with a large enough effect; an effect the other way counts as inactive or inconclusive; further: potency means the concentration at half of the fitted maximal effect; nearly all actives have a fitted effect of over 30% in size)
# In short: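 Rat S16 Schwann cells stably carrying a PMP22 intronic element-driven Fluc reporter were seeded overnight, then exposed to compounds for 24 h at 37 °C. Luminescence was normalized to PTC124 (positive control) and DMSO (0% activity).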
# [23] = qHTS assay for small molecule agonists of the antioxidant response element (ARE) signaling pathway (AID 651741; active means well fitted activation curve with a large enough effect in the signal ratio; the % refers to the signal ratio; further: potency means the concentration at half of the fitted maximal effect)
# In short: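 Reporter: beta-lactamase under ARE, stably in HepG2. Exposure: 16 h, 37 C, compounds delivered in DMSO by pin tool after 5 h cell preincubation. Readout: FRET substrate fluorescence after 2 h at RT.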
# [24] = qHTS assay for small molecule agonists of the antioxidant response element (ARE) signaling pathway measured by Nrf2-dependant transcriptional activity (AID 720636; active means well fitted curve in the direction sought with a large enough effect in the repeat runs; an effect the other way counts as inactive or inconclusive;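 further: HepG2 cells with an ARE-driven luciferase reporter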)
# In short: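 In HepG2 cells engineered with an Nrf2-responsive luciferase gene, ARE induction was quantified as luminescence after 16 hr compound treatment at 37 C.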
# [25] = biological target: Cytochrome P450 2D6 (Homo sapiens) (UniProt P10635); assay: Cytochrome P450 family 2 subfamily D member 6 (CYP2D6) small molecule antagonists: luciferase biochemical (cell-free) qHTS assay (AID 1645840; active means well fitted curve in the direction sought with a large enough effect in the repeat runs; an effect the other way counts as inactive or inconclusive; further: potency means the concentration at half of the fitted maximal effect; nearly all actives have a fitted effect of over 55% in size)
# Sequence of Cytochrome P450 2D6 (Homo sapiens) (P10635 whole entry, looked up): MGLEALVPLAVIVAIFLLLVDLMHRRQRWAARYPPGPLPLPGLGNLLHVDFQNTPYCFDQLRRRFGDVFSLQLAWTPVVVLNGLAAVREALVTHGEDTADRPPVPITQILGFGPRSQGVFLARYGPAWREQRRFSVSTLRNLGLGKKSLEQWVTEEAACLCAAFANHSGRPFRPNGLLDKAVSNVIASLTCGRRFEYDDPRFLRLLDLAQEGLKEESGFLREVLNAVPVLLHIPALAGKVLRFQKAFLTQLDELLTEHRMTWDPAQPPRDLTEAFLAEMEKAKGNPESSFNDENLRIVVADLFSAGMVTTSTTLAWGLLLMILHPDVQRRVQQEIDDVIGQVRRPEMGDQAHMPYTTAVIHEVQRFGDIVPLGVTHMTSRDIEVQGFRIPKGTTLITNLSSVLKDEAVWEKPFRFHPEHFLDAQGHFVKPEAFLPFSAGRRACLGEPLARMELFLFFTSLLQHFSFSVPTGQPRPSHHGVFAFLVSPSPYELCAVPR
# In short: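 P450-Glo CYP2D6 system: proluciferin substrate converted by enzyme to luciferin, read by luminescence proportional to activity. Enzyme-substrate mix with compound 10 min at room temperature, then NADPH regeneration 1 h before detection reagent.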
# [26] = measured here: cell count channel max response
# [27] = measured here: lipid channel max response
compound,measurement,setting,value
C/C(O)=C(\C#N)C(=O)Nc1ccc(C(F)(F)F)cc1,Potency,[1],inactive
same,Potency,[2],inactive
same,Potency,[3],8.91 µM (active)
Cc1c(OCC(F)(F)F)ccnc1C[S@@](=O)c1nc2ccccc2[nH]1,Potency,[1],inactive
same,Potency,[4],inactive
same,Potency,[5],inactive
C=C1/C(=C\C=C2/CCC[C@]3(C)[C@@H]([C@H](C)CCCC(C)(C)O)CC[C@@H]23)C[C@@H](O)C[C@@H]1O,Potency,[1],inactive
same,Potency,[4],inactive
same,Potency,[5],inactive
same,Potency,[3],inactive
CCN(CC)Cc1cc(Nc2ccnc3cc(Cl)ccc23)ccc1O,Potency,[6],5.01 µM (active)
same,Potency,[7],11.2 µM (active)
same,Potency,[1],10 µM (active)
same,Potency,[2],14.1 µM (active)
same,Potency,[5],inactive
same,Potency,[8],inactive
same,Potency,[9],5.62 µM (active)
same,Potency,[10],3.83 µM (active)
same,Potency,[11],11.2 µM (active)
same,Potency,[12],3.04 µM (active)
COC[C@H]1C[C@@H](c2ncc(-c3ccc4c(c3)COc3cc5c(ccc6[nH]c([C@@H]7CC[C@H](C)N7C(=O)[C@@H](NC(=O)OC)C(C)C)nc65)cc3-4)[nH]2)N(C(=O)[C@H](NC(=O)OC)c2ccccc2)C1,Potency,[1],inactive
same,Potency,[4],inactive
same,Potency,[5],inactive
same,Potency,[10],0.341 µM (active)
same,Potency,[3],inactive
same,Potency,[12],1.52 µM (active)
CCN(CC)CCOC(=O)c1ccc(N)cc1Cl,Potency,[1],inactive
same,Potency,[4],inactive
same,Potency,[5],inactive
same,Potency,[3],inactive
CNC(C)C(O)c1ccccc1 (configuration not stated),Potency,[13],inactive
same,Potency,[14],inactive
same,Potency,[15],inactive
same,"activity change, negative = inhibition",[16],8.05% (inactive)
same,max response,[16]; [26],10.2%
same,max response,[16]; [27],21.8%
same,Potency,[17],inactive
same,Potency,[18],inactive
C[C@H]1O[C@@H](O[C@H]2[C@@H](O)C[C@H](O[C@H]3[C@@H](O)C[C@H](O[C@H]4CC[C@@]5(C)[C@H](CC[C@@H]6[C@@H]5C[C@@H](O)[C@]5(C)[C@@H](C7=CC(=O)OC7)CC[C@]65O)C4)O[C@@H]3C)O[C@@H]2C)C[C@H](O)[C@@H]1O,Potency,[19],1 µM (active)
COc1cc(CNC(=O)CCCC/C=C/C(C)C)ccc1O,"activity change, negative = inhibition",[16],-5.1% (inactive) and 0.692% (inactive)
same,max response,[16]; [26],-0.801% and 21.3%
same,max response,[16]; [27],-2.34% and 21.8%
same,outcome,[20],inactive
same,outcome,[21],inactive
same,Potency,[22],9.07 µM (active)
same,Potency,[23],42.2 µM (active)
same,outcome,[24],inactive
CO[C@H](C(=O)[C@@H](O)[C@@H](C)O)C1Cc2cc3cc(O[C@H]4C[C@@H](O[C@H]5C[C@@H](O)[C@H](O)[C@@H](C)O5)[C@@H](O)[C@@H](C)O4)c(C)c(O)c3c(O)c2C(=O)[C@H]1O[C@H]1C[C@@H](O[C@H]2C[C@@H](O[C@H]3C[C@](C)(O)[C@H](O)[C@@H](C)O3)[C@H](O)[C@@H](C)O2)[C@H](O)[C@@H](C)O1 (some centres not stated),Potency,[7],0.833 µM (active)
OCCOc1ccc(/C(=C(/CCCl)c2ccccc2)c2ccccc2)cc1,Potency,[8],inactive
"CCCCCOc1ccc(-c2ccc(-c3ccc(C(=O)NC4CC(O)C(O)NC(=O)C5C(O)C(C)CN5C(=O)C(C(C)O)NC(=O)C(C(O)C(O)c5ccc(O)cc5)NC(=O)C5CC(O)CN5C(=O)C(C(C)O)NC4=O)cc3)cc2)cc1 (stereo not drawn) ({pTerphenylCO(4''-OnC5H11)}-[ξOrn(4,5-diOH)]T[Hyp][ξhTyr(βξ-OH,γξ-OH)]T[ξPro(3ξ-OH,4ξ-Me)]; lactam 1-C; configuration not given here)",Potency,[8],inactive
C[C@@]12CCCCC[C@@H](Cc3ccc(O)cc31)[C@H]2N,Potency,[25],16.9 µM (active)
same,Potency,[18],inactive
